From PubChem BioAssay (NCATS)
Records with an inconclusive call do not appear. Activity calls are given as the source filed them. Calls follow the shape of the dose curve; as a rule, active = well fitted activation curve with a large enough effect; inconclusive = small, poorly fitted or top-dose-only effect; inactive = flat fitted curve, though single readings scatter.

test: Validation screen for small molecules that induce DNA re-replication in SW480 colon adenocarcinoma cells (AID 504364); settings: DNA re-replication phenotype (high-content imaging); series mostly up to 46.1 µM
Description: H Molecular Libraries Probe Production Network [MLPCN]
NIH Chemical Genomics Center [NCGC]
Assay Provider: Melvin DePamphilis, NICHD, NIH
Eukaryotic cells normally restrict genome duplication to once per cell division. When this process is aberrant, DNA re-replication occurs when cells reinitiate DNA replication before the first round of replication is complete. DNA re-replication induces the DNA damage response, arrests cell proliferation, and triggers apoptosis. The cell cycle components cyclin A, Cdt-1, Cdc6 and geminin are critical regulators of this process and their misregulation results in DNA re-replication in normal and cancer cells. To identify compounds that induce re-replication in normal cells, an image-based assay was used to measure DNA content of nuclei, as detected by the fluorescent DNA binding dye, Hoechst. Cell nuclei were imaged by a fluorescence scanning plate imager and compounds that induce DNA re-replication were identified by the increase of nuclei with elevated fluorescence intensity.#
For screening, 250 cells in 5 uL/well were dispensed into black clear 1536-well plates (Aurora) using a solenoid-based dispenser. Following transfer of 23 nL compound or DMSO vehicle by a pin tool, the plates were incubated 48 hr at 37 C and 5% CO2. After addition of 1 uL/well Hoescht stain, the plates were incubated 40 min at 37 C, 5% CO2 and total intensity of fluorescent objects (nuclei) were enumerated by an Acumen Explorer Ex3 (TTP LabTech) fluorescence scanning plate imager (405 nm excitation, 500-530 nm emission).
Keywords: NIH Roadmap, MLPCN, MLI, MLSMR, qHTS, NCGC, DNA replication, cancer

| SMILES | outcome |
| --- | --- |
| Nc1ncnc2c1ncn2[C@@H]1O[C@H](COP(=O)(O)CP(=O)(O)OP(=O)(O)O)[C@H](O)[C@H]1O | inactive |
| CC[C@@H](CO)NC(=O)[C@H]1C=C2c3cccc4c3c(cn4C)C[C@H]2N(C)C1 | inactive |
| CN1CCC23CCCC[C@H]2C1Cc1ccc(O)cc13 (stereo not given in full) | inactive |
| COc1cc(C[C@@H](C)N)c(OC)cc1I | inactive |
| C=CCN1CCc2cccc3c2C1Cc1ccc(O)c(O)c1-3 (stereo not given) | inactive |
| CCCN(CCC)C(=O)Cc1c(-c2ccc(Cl)cc2)nc2c(Cl)cc(Cl)cn12 | inactive |
| O=C(OC1CCN(CCCl)CC1)C(c1ccccc1)c1ccccc1 | inactive |
| COc1cc(C=C(C#N)C#N)cc(O)c1O | inactive |
| COc1ccc2c3c1O[C@H]1C(=O)CC[C@@]4(O)C(C2)N(CC2CC2)CCC314 (stereo not given in full) | inactive |
| CCNC(=O)[C@H]1O[C@@H](n2cnc3c(N)ncnc32)[C@H](O)[C@H]1O | inactive |
| CCCN1CCc2cccc3c2C1Cc1ccc(O)c(O)c1-3 (stereo not given) | inactive |
| C[C@H]1OC[C@@H](C[N+](C)(C)C)O1 | inactive |
| COc1ccc2c(c1O)-c1cccc3c1C(C2)N(C)CC3 (stereo not given) | inactive |
| C[C@]12CC[C@H](OS(=O)(=O)O)CC1=CCC1C2CC[C@]2(C)C(=O)CC[C@@H]12 (stereo not given in full) | inactive |
| CCC(CO)NC(=O)[C@@H]1C=C2c3cccc4[nH]cc(c34)C[C@H]2N(C)C1 (stereo not given in full) | inactive |
| CCCC[N+]1(C)C2CC(OC(=O)C(CO)c3ccccc3)CC1C1OC12 (stereo not given) | inactive |
| COC(=O)C(N)CCCN=C(N)N[N+](=O)[O-] (stereo not given) | inactive |
| CC1Cc2cc3c(cc2C(c2ccc(N)cc2)=NN1)OCO3 (stereo not given) | inactive |
| CN1C[C@@H](CS(=O)(=O)N(C)C)C[C@@H]2c3cccc4c3c(cn4C)C[C@H]21 | inactive |
| CC(C)(O)C1C2OC(=O)C1[C@]1(O)C[C@H]3O[C@]34C(=O)O[C@H]2[C@]14C (stereo not given in full) (tested in a mixture with another compound) | inactive |

| SMILES | outcome |
| --- | --- |
| CCCN1CCC[C@@H]2Cc3n[nH]cc3C[C@H]21 | inactive |
| CCN(CC)C(=O)N[C@@H]1C[C@@H]2c3cccc4[nH]cc(c34)C[C@H]2N(C)C1 | inactive |
| CC12CCC3C(CCC4=C(O)C(=O)CCC43C)C1CCC2=O (stereo not given) | inactive |
| CCc1c(C(=O)OC)ncc2[nH]c3cc(OC)c(OC)cc3c12 | inactive |
| CCCN(CCC)[C@@H]1CCc2c(F)ccc(O)c2C1 | inactive |
| O=C(O)C1C2CCC(O2)C1C(=O)O (stereo not given) | inactive |
| CCN1C[C@]2(C)CC[C@H](O)[C@@]34[C@@H]5C[C@@H]6[C@@H](OC)C[C@@](O)(C5[C@H]6O)[C@@H](C[C@@H]23)[C@@H]14 | inactive |
| C[C@@H]1O[C@@H](O[C@H]2C[C@@H](O)[C@]3(CO)[C@H]4[C@H](O)C[C@]5(C)[C@@H]([C@@H]6COC(=O)C6)CC[C@]5(O)[C@@H]4CC[C@]3(O)C2)[C@H](O)[C@H](O)[C@H]1O | inactive |
| C=CCN1CC[C@@]2(C)c3cc(O)ccc3CC1[C@@H]2C | inactive |
| CCCN1CCC[C@@H](c2cccc(C#N)c2)C1 | inactive |
| NC(Cn1ccc(=O)[nH]c1=O)C(=O)O (stereo not given) | inactive |
| C[C@H]1C2Cc3ccc(O)cc3[C@]1(C)CCN2CC1CC1 | inactive |
| NNCc1cccc(O)c1 | inactive |
| CCCCN1C2CCC1CC(OC(c1ccc(F)cc1)c1ccc(F)cc1)C2 (stereo not given) | inactive |
| C[C@]12CC[C@H]3[C@@H](CCC4C[C@H](O)CC[C@@]43C)[C@@H]1CC[C@@H]2O (stereo not given in full) | inactive |
| C/C=C(/C)C(=O)O[C@H]1C(C)=C2C([C@@H]1OC(=O)CCCCCCC)[C@@](C)(OC(C)=O)C[C@@H](OC(=O)CCC)[C@@]1(O)[C@H]2OC(=O)[C@@]1(C)O (stereo not given in full) | inactive |
| CCCN1CCCC(c2cccc(O)c2)C1 (stereo not given) | inactive |
| C#CCN(C)C(C)Cc1ccccc1 (stereo not given) | inactive |
| C[C@]12CC[C@@H](O)CC1CCC1C2CC[C@]2(C)C(=O)CC[C@@H]12 (stereo not given in full) | inactive |
| N#CC(=Cc1ccc(O)c(O)c1)C(N)=S | inactive |
